Source: PubChem (several laboratories)
Myeloid diff MLP = induction of myeloid progenitor differentiation, primary screen, cell-based, flow cytometry, MLPCN library | ER-HoxA9 myeloid progenitors, lysozyme-GFP differentiation | calls only at 10 µM | 360,000 compounds, 1% hits;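 active = normalized GFP-positive differentiation at or above the plate's own cutoff, the solvent-only control mean plus 3 SD; inconclusive = no clear call, values can overlap the other calls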;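 also: cells exposed to compound for four days before flow analysis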
IDE cell activ = human IDE activators in live cells, primary screen, fluorescence polarization, HEK cells, FAbeta-B substrate; FAbeta-B cleavage; 0% vehicle, 100% cell-free pure enzyme wells; Insulin-degrading enzyme (Homo sapiens), P14735; activation, % at 5.96 µM; 340,000 compounds, 0.073% hits;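 active = activation above the mean of all tested compounds plus 3 SD, set per screening campaign, cut at about 17% in these data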
Target sequence (P14735 whole entry, looked up): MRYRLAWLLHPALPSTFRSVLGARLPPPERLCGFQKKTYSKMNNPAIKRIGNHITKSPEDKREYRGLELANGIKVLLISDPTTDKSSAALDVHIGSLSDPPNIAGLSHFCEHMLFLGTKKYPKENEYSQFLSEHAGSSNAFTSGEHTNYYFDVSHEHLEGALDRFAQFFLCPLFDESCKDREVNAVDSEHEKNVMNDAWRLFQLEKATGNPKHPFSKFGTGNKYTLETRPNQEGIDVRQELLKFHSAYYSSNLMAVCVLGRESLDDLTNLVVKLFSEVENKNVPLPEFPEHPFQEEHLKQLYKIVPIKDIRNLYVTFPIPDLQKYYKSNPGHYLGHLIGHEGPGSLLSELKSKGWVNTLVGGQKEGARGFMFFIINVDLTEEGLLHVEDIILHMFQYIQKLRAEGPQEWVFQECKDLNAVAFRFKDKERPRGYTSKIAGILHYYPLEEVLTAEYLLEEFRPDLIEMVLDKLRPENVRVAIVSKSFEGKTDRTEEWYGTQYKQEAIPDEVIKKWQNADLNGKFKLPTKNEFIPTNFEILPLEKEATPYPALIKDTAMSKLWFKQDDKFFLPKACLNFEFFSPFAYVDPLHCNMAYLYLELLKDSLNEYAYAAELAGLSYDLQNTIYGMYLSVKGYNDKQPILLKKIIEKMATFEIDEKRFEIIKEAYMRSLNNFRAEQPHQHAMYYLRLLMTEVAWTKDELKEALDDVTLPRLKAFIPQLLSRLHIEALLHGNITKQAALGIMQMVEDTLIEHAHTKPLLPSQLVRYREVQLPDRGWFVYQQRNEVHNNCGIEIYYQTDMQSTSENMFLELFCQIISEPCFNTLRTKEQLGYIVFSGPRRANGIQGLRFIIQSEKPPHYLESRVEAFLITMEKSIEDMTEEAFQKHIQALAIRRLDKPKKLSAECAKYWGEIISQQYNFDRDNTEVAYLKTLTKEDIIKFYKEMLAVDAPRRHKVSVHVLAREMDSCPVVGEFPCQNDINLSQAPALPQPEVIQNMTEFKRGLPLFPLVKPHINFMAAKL
IDE cell inh = human IDE inhibitors in live cells, primary screen, fluorescence polarization, HEK cells, FAbetaB substrate; Insulin-degrading enzyme (Homo sapiens), P14735; FAbetaB cleavage; inhibition, % at 5.59 µM; 320,000 compounds, 0.41% hits; AID 434962, 2010;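 active = percent inhibition above the average of all tested compounds plus 3 SD, set per screening campaign, cut at about 16% in these data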;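 also: IDE supplied by intact live HEK cells; FP after avidin binding of uncleaved biotin substrate so inhibition keeps polarization high; 0% = DMSO wells and 100% = 60 µM reference IDE inhibitor Ii1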
CRFBP-R2 agonist = agonists of CRF-BP/CRF-R2 complex, primary screen, cell-based, HEK293, calcium dye fluorescence, uHTS; activation, % at 13.2 µM; calcium dye fluorescence (FLIPR); percent of saturating CRF peptide response; 350,000 compounds, 0.46% hits;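 active = activation of at least 50%, plus an integration ratio under a set limit after plate pattern correction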;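 also: plate controls were neutral control wells without compound for no effect and CRF at EC100 for full effect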
TPT1 inh = Candida albicans TPT1 enzyme inhibitors, primary screen, biochemical, fluorescence polarization. recombinant caTPT1, FP RNA substrate dephosphorylation. AID 1962, 2009. tRNA 2'-phosphotransferase TPT1 (Candida albicans SC5314). 300,000 compounds, 0.81% hits. inhibition, % at 5 µM;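 active = inhibition above the mean of all tested compounds plus 3 SD, set per screening campaign, cut at about 24% in these data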;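 also: plate controls were DMSO alone for no effect and ferristatin control at 100 nM for full effect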
CRFR2-BP antag = antagonists of CRF-BP/CRF-R2 complex, primary screen, cell-based, HEK293, calcium dye fluorescence, uHTS | CRF-induced calcium fluorescence | inhibition, % at 11.8 µM | 350,000 compounds, 0.59% hits;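 active = inhibition of the ligand-induced calcium signal above about 50% at the single tested concentration, limit read from the data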
IDE cell inh cf = human IDE inhibitors in live cells, confirmation, fluorescence polarization, HEK cells, FAbetaB substrate. inhibition, % at 5.59 µM. shares compounds with IDE cell inh. FAbetaB cleavage. 1,200 compounds, 51% hits;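 active = mean inhibition across triplicate wells above the cutoff set by the earlier primary insulin-degrading enzyme screen, cut at about 16% in these data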;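 also: 0% = DMSO wells and 100% = 60 µM reference IDE inhibitor Ii1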
HEK cytotox = cytotoxicity in HEK cells, cytotoxicity control for IDE inhibitor project, cell-based, luminescence; HEK293 cytotoxicity, ATP luminescence; inhibition, % at 5.59 µM; shares compounds with IDE cell inh; 1,200 compounds, 28% hits; in the data active = inhibition above about 22%;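 also: 0% = vehicle wells and 100% = reference cytotoxic drug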
An asterisk follows results filed as active; i = inactive; ? = inconclusive; . = no result shown. In the library only some 2.6% were active in any assay of this set; here they are far more common.

SMILES	Myeloid diff MLP	IDE cell activ	IDE cell inh	CRFBP-R2 agonist	TPT1 inh	CRFR2-BP antag	IDE cell inh cf	HEK cytotox
COc1ccc(O[C@H]2C=C[C@@H](c3ccccc3)O[C@@H]2CO/N=C(\C)CCC(=O)OC[C@H]2O[C@H](c3ccccc3)C=C[C@@H]2Oc2ccc(OC)cc2)cc1	.	.	3	.	-3	.	.	.
COc1cccc(NC(=O)COC(=O)/C=C/c2c(C)nn(-c3ccccc3)c2C)c1	i	-17	25*	0	.	-4	21*	11
CCOC(=O)/C=C/c1cccc(OC)c1O	i	.	.	.	.	.	.	.
CC1CCN(S(=O)(=O)CCNC(=O)c2ccccc2)CC1	.	0	2	0	0	-12	.	.
Cc1nc(SCC(=O)N(C)C2CCS(=O)(=O)C2)c2ccccc2n1 (stereo not given)	i	3	-1	0	.	-1	.	.
CC[n+]1c(/C=C/N(C)c2ccccc2)n(-c2ccccc2)c2ccc(-c3nc4ccccc4s3)cc21	?	-29	57*	3	9	-7	22*	118*
Brc1cc2[nH]cnc2c2ccccc12	i	-39	22*	1	3	-9	11	16
O=C1CSC(=S)N1CC1CCCO1 (stereo not given)	i	-9	18*	3	4	29	14	11
C=CCNc1nc(Cl)nc(Nc2ccccc2)n1	i	-3	1	-2	-3	3	.	.
O=C(OCC(=O)N1CCN(c2ccccc2)CC1)c1ccc2ccccc2n1	i	-6	5	-2	-3	16	.	.
Cc1ccc(-n2sc3ccccc3c2=O)cc1	i	-51	97*	4	-2	29	32*	99*
COc1ccc(CC(=O)Nc2nc(OCC(F)(F)F)cnc2-c2ccc(Cl)cc2Cl)cc1	i	.	.	.	.	.	.	.
O=C(O)c1ccc(C=C(c2nc3ccccc3s2)c2nc3ccccc3s2)cc1	i	3	-7	-5	5	23	.	.
Cc1cccc(-n2c(O)c(C=Nc3ccccc3-c3n[nH]c(=S)[nH]c3=O)c3ccccc3c2=O)n1	i	-30	22*	1	0	2	17*	2
Cc1[nH]n(-c2ccccc2)c(=S)c1C=Nc1cccc([N+](=O)[O-])c1	i	-13	25*	-1	-8	2	2	8
CC1(C(=O)Nc2cccc(C#N)c2)CCN1C(=O)C/C=C/c1ccccc1 (stereo not given)	i	.	.	.	.	.	.	.
CCCc1cc(C(=O)Nc2ccc(C(=O)c3ccccc3)cc2)n(C)n1	i	-11	19*	1	-3	8	4	23*
CCCN(C(=O)c1cn(-c2ccccc2)nc1-c1ccc(OC)cc1)C1CCS(=O)(=O)C1 (stereo not given)	i	3	-4	0	0	-6	.	.
O=c1c2ccccc2sn1-c1ccc(F)cc1	?	-23	60*	12	.	4	18*	64*
O=C(COC(=O)c1cccnc1Cl)Nc1nc(-c2ccccc2)cs1	i	-15	26*	2	1	-16	6	12
COc1cc(OC)cc(C(=O)Nc2cccc(NC(=O)c3cc(OC)cc(OC)c3)n2)c1	i	-4	17*	0	-3	-11	4	17
Cc1nc(SCC(=O)NCCc2ccc(Cl)cc2)nc(C)c1C	i	0	-4	-1	-1	13	.	.
CCOC1=C/C(=C/c2c(N)n3nc(CC(=O)N4CCCC4)sc3nc2=O)C=CC1=O	i	-88	30*	21	8	-43	39*	12
O=C1CC2(CCCCC2)CC(=O)N1CCc1ccccc1	i	6	.	-1	.	-13	.	.
O=C1c2cc(O)c(O)cc2S(=O)(=O)C1c1ccccc1 (stereo not given)	i	4	-1	-1	2	29	.	.
SMILES	Myeloid diff MLP	IDE cell activ	IDE cell inh	CRFBP-R2 agonist	TPT1 inh	CRFR2-BP antag	IDE cell inh cf	HEK cytotox
Cc1ccc2nc(N3CCN(Cc4nnnn4Cc4ccccc4)CC3)c(C#N)cc2c1	i	-8	21*	4	-6	1	0	11
CN(Cc1ccccc1)C(=O)COC(=O)c1cc(NS(=O)(=O)c2cccs2)ccc1O	i	5	3	-1	-7	-9	.	.
COCCNc1ncnc2c1[nH]c1ccccc12	i	-13	18*	1	-1	-10	6	18
Cc1nnc(SCc2nnc(-c3ccccc3Br)o2)n1-c1ccccc1	i	-5	-2	1	5	0	.	.
Nc1cc(Cl)ccc1C(=O)OCC(=O)NCC1CCCO1 (stereo not given)	i	-4	3	-1	.	-4	.	.
CCOc1ccc2nc(NC(=O)Cn3cnc4c3c(=O)n(C)c(=O)n4C)sc2c1	i	-18	19*	-2	-2	11	-2	10
CSCCC(C(=O)NCc1ccccc1)n1c(C2CCN(C(C)=O)CC2)nc2ccccc21 (stereo not given)	i	.	.	.	.	.	.	.
CCOc1ccccc1C1C(C#N)=C(N)Oc2n[nH]c(CC)c21 (stereo not given)	i	3	-1	-5	0	-3	.	.
C=CCn1c(SCc2ccc(Cl)cc2)nc2c1c(=O)[nH]c(=O)n2C	i	-6	4	-3	1	-12	.	.
Cc1cn([C@H]2C[C@H](O)[C@@H](/C=C/C(=O)NCc3ccc4c(c3)OCO4)O2)c(=O)[nH]c1=O	i	.	.	.	.	.	.	.
COC(=O)c1c(NS(=O)(=O)c2cccs2)sc2c1CCCC2	i	3	18*	1	-7	26	6	10
O=C(Nc1cccc2ccccc12)c1ccc([N+](=O)[O-])s1	i	2	7	0	-2	-7	.	.
COc1nc(N/N=C/c2ccc(-c3ccccc3[N+](=O)[O-])o2)nc(N2CCOCC2)n1	i	-1	-4	4	3	-33	.	.
Cc1cccc(NC(=O)N2CCN(Cc3ccc4c(c3)OCO4)CC2)c1C	i	3	0	-3	1	7	.	.
CN(C)c1nc(SCC(=O)Nc2ccc(Cl)c(Cl)c2)nc(N2CCOCC2)n1	i	-56	23*	1	-4	-18	9	27*
O=C(Nc1ccc2c3c(cccc13)CC2)c1cccc([N+](=O)[O-])c1	i	-2	-4	-1	-6	-25	.	.
